# Experimental data from PubChem BioAssay AID1985 (Southern Research Specialized Biocontainment Screening …, 2009).
# Screen size: about 2,300 compounds; about 1,000 (43%) were called active. So high a share suggests a set chosen from earlier hits. The list shows a part of the results. Potency and affinity values are given separately. Values without a mark were called inactive. How the calls were made is not given here.
# Test: PhoP regulon inhibitor project modified counter assay, GFP fluorescence readout, dose response (AID 1985)
# Conditions: S. Typhi, 4 h; series mostly up to 150 µM; inhibition: at the top concentration
row,SMILES,inhibition [%]
1,Cc1cccc(OCc2nnc(SCC(=O)N3CCCC3)n2C)c1,0.15
2,C[N+]1(CC2COC3(CCCCC3)O2)CCCCC1 (configuration not stated),-16.7
3,CCN(CC)S(=O)(=O)c1ccc2c(c1)c(C(=O)O)cn2C,-22.8
4,Cc1nnc(SCC(=O)N(C(C)C)C(C)C)[nH]c1=O,-1.13
5,O=C1CCCN1c1ccc(CNS(=O)(=O)c2ccc(F)cc2)cc1,14.6
6,CCCCOc1ccc(C2=NNC(=O)CC2)cc1,10.7
7,O=C(O)c1cnn2c1NC(c1cccs1)CC2C(F)(F)F (configuration not stated),16.3
8,Cc1cc2ncn(/N=C/c3ccc([N+](=O)[O-])o3)c2cc1C,38.2
9,O=C(Nc1ccccc1)c1cccnc1N1CCOCC1,-0.62
10,Cc1cccc(N2CCN(C(=O)C3CCN(c4nnc(-n5cccc5)s4)CC3)CC2C)c1 (configuration not stated),-1.88
11,c1ccc2c(c1)nc(N1CCOCC1)c1c3ccccc3[nH]c21,-20.5
12,COCCNC(=S)N=Nc1c(O)[nH]c2ccc([N+](=O)[O-])cc12,-1.84
13,CC(=O)N1CSCC1C(=O)N1CCN(c2ccc(N3CCOCC3)nn2)CC1 (configuration not stated),-3.7
14,Cc1nc2ccc(NC(=O)C(F)(F)F)cc2o1,27
15,CCn1nnnc1NCc1cccc(Cl)c1,-20.1
16,O=C(/C=C/c1ccc(Cl)cc1)NCCCn1ccnc1,-22.4
17,O=C(NCCCn1ccnc1)c1cc2c(ccc3ccccc32)o1,18.6
18,Cc1noc(C)c1S(=O)(=O)N1CCC(Cc2ccccc2)CC1,-9.13
19,CC(C)(C)c1ccc(NC(=O)COc2ccc(-n3ccnc3)cc2)cc1,27.7
20,Cc1nn(-c2ccccc2)c(C)c1/C=N/n1c(-c2ccc(C(C)(C)C)cc2)n[nH]c1=S,-11.4
21,CC1CCCC(NC(=O)COC(=O)CCSc2ccccc2)C1C (configuration not stated),-7.97
22,O=C(Nc1ccccc1)C1=C(O)CC(c2ccc(Cl)cc2)N2CCN=C12 (configuration not stated),12.4
23,CNCCC=C1c2ccccc2CCc2ccccc21,31.5
24,CN(C)CCCN1c2ccccc2CCc2ccc(Cl)cc21,20.5

row,SMILES,inhibition [%]
1,c1cc(N2CCCC2)ccc1C(c1nnnn1C1CCCCC1)N1CCOCC1 (configuration not stated),-19.3
2,O=C(N/N=C/c1ccco1)c1cccc(NC(=O)c2cccc(Cl)c2)c1,23.2
3,O=C(Nc1ccc2c(c1)OCCO2)C(=S)NCc1ccccc1,-7
4,Cc1cc(C)nc(SCC(=O)NCc2ccco2)n1,-6.91
5,Cc1ccccc1Cn1c(=O)n(CCCC(=O)NCc2ccco2)c(=O)c2ccccc21,-9.8
6,CC(C)CN1CCN(Cc2cnc(N3CCOCC3)s2)CC1CCO (configuration not stated),14.1
7,O=C(Nc1ccc(N2CCOCC2)c(Cl)c1)c1ccc(-n2cnnc2)cc1,-0.71
8,CCOc1ccc(N2CC(C(=O)OCC(=O)NCc3ccccc3)CC2=O)cc1 (configuration not stated),0.98
9,COc1ccc2nc(NC(=O)Nc3ccccc3)sc2c1,9.9
10,COc1ccc2nc(Nc3ccccc3)sc2c1,32.8
11,CC(C)Oc1ccc(N2CC(C(=O)Nc3ccccc3F)CC2=O)cc1 (configuration not stated),-15.5
12,O=[N+]([O-])c1ccc2oc(C3CCCCC3)nc2c1,8.69
13,Cc1ccc(C)c(NC(=O)CCC(=O)N/N=C/c2cc([N+](=O)[O-])ccc2O)c1,11.1
14,CC(=O)Cc1nsc(NC(=O)c2csc3c2CCCC3)n1,7.4
15,Oc1ccccc1-c1cc(C(F)(F)C(F)F)[nH]n1,-11.8
16,CN1C(=O)/C(=C/c2cccc(Cl)c2)Sc2ccc(C(=O)N3CCCC3)cc21,-8.84
17,O=C(O)c1ccc(N2C(=O)CC(N3C(=O)/C(=C/c4ccc(Cl)cc4)SC3=S)C2=O)cc1 (configuration not stated),-12.8
18,CC1CCN(c2c(NCc3ccc(C(=O)N4CCN(C5CCCCC5)CC4)cc3)c(=O)c2=O)CC1,-0.75
19,Cc1cccc(NC(=O)c2sc3nc(-c4ccccc4)cn3c2C)n1,23.2
20,Cc1cc[n+](CC(=O)c2ccc(NC(=O)c3ccccc3)cc2)cc1,29.1
21,COc1cccc(N2CCN(C(=S)NCc3ccco3)CC2)c1,-20.3
22,COc1ccc(OC)c(-c2cc(C(=O)Nc3ccc(F)cc3F)no2)c1,-11.1
23,N#Cc1nc(COc2ccc(Br)cc2)oc1NCCCn1ccnc1,7.42
24,COc1ccc2nc(N(CCN(C)C)C(=O)/C=C/c3cccs3)sc2c1,3.3

row,SMILES,inhibition [%]
1,Cc1cc(C)c2sc(N(CCCN(C)C)C(=O)COc3ccc(Cl)cc3)nc2c1,-22.5
2,CN(C)CCN(C(=O)C1=COCCO1)c1nc2ccc(Cl)cc2s1,32.5
3,Cc1cccc(CSCCNC(=O)COc2ccc(Cl)cc2)c1,-11.1
4,COc1ccccc1C1CN(c2ccc(F)cc2F)N=C1c1cccs1 (configuration not stated),-19.3
5,Cc1ccc(S(=O)(=O)N2CCOCC2)cc1NC(=O)CSc1nc(N)cc(=O)[nH]1,5.71
6,C=CCN1C(=O)C(O)(CC(=O)c2c(C)n[nH]c2C)c2cc(Br)ccc21 (configuration not stated),-21.6
7,Cc1nc(N=Nc2ccc(O)cc2)n[nH]1,8.35
8,O=C(Cn1cc(/C=C\[N+](=O)[O-])c2ccccc21)Nc1ccccc1,-5.61
9,Cc1cc(C)nc(/N=C(\N)Nc2ccc(SC(F)F)cc2)n1,-32
10,CC(C)(C)n1nc2c(c1NC(=O)Cc1cccs1)CSC2,16.7
11,CC1(NC(=O)NCCCCCCNC(=O)NC2(C)CCS(=O)(=O)C2)CCS(=O)(=O)C1 (configuration not stated),18.6
12,Nc1ncnc2nc(SCC(=O)Nc3cccc(C(F)(F)F)c3)[nH]c12,-18
13,O=C(Nc1ccc2[nH]c(=S)sc2c1)Nc1ccccc1F,16.8
14,Clc1ccc(Cn2cccc2C2=NCCO2)cc1,-20.6
15,c1cnc2nc(-c3ccc4c(c3)OCO4)cn2c1,-15.2
16,CN1CCN(c2nc(Nc3ccc(F)cc3)nc(Nc3ccc(F)cc3)n2)CC1,3
17,COc1ccc(S(=O)(=O)N[C@H](C(=O)N2CC[C@@]3(O)CCCC[C@H]3C2)c2ccccc2)cc1,5.64
18,CCN(CC)CCOC(=O)c1cc(Cl)c(N)cc1OC,-1.1
19,O=C(/C=C/c1ccc(O)cc1)c1ccccc1,34.7
20,CCc1c(C)n([O-])c2c([n+]1=O)CCCCC2,-20.9
21,COc1ccc(N(CC(=O)N2c3ccccc3CC2C)S(=O)(=O)c2c(C)noc2C)cc1 (configuration not stated),-9.92
22,N#Cc1c(/N=C/c2cccs2)sc2c1CCCCC2,-1.01
23,Cc1cc(C)cc(CSc2nnc(C)c(=O)[nH]2)c1,9.57
24,COc1cccc(CNC(=O)C2CCN(S(=O)(=O)c3ccc(C)cc3)CC2)c1,-29.9

row,SMILES,inhibition [%]
1,CC(=O)NC(c1ccc(Cl)cc1Cl)c1ccc2cccnc2c1O (configuration not stated),-7.3
2,Cc1ccc(Cn2c(=N)c(C(=O)NCCN3CCOCC3)cc3c(=O)n4ccccc4nc32)cc1,18.7
3,COc1cc2[nH]c(=O)n(Cc3ccc(C(=O)N4CCC(N5CCCCC5)CC4)cc3)c(=O)c2cc1OC,10
4,O=C(c1cc2c(s1)-c1ccccc1OC2)N1CCc2ccccc2C1,19.1
5,CNC[C@@H](CC1CCCCC1)NC[C@H](CC(C)C)NCCc1cccc(C(F)(F)F)c1,-36.2
6,CS(=O)(=O)N1CC(C(=O)NC2CC2)Oc2ccc(Cl)cc21 (configuration not stated),-27.2
7,CCCSc1nc2cc(OC)c(OC)cc2c(=N)n1CCCN1CCOCC1,19.8
8,CC(C)(C)NC(=O)c1ccc2c3c(cccc13)CC2,-17.1
9,O=C(CSc1nnnn1C1CCCCC1)N1CCCC1,14.7
10,COCCn1nnnc1C(c1cccc(OC)c1OC)N1CCN(C2CCCCC2)CC1 (configuration not stated),-5.07
11,CC(C)OC(=O)c1cccc(C(=O)Oc2ccc(Br)cc2)n1,0.97
12,CCOc1ccc(Cl)cc1/C=N/O,8.29
13,O/N=C/C1=C(Cl)c2ccccc2CC1,22.5
14,CCOC(=O)Cn1c(=O)oc2cc(S(=O)(=O)NCC3CCCO3)ccc21 (configuration not stated),-29.3
15,CCOC(=O)C(NC(C)=O)(OCc1ccc(F)cc1)C(F)(F)F (configuration not stated),2.56
16,Cc1nn(Cc2ccccc2Cl)c2sc(C(=O)Nc3ccccc3N3CCOCC3)cc12,7.16
17,O=C1SC(c2ccccc2)=C/C1=C\N1CCCCC1,19.4
18,CC(C)C(NS(=O)(=O)c1cccc2nsnc12)C(=O)N1CCn2c1nc1ccccc12 (configuration not stated),-3.12
19,Nc1[nH]c(=O)ncc1F,8.91
20,O=C1c2cccnc2C(=O)N1c1ccccc1-c1ccccc1,-2.32
21,Cc1ccc(-n2c(=O)c3sccc3n(CC(=O)NC3CCCCC3)c2=O)cc1,9.8
22,Cc1ccc2c(c1)c1c(n2CC(O)CN2CCC(C)CC2)CCCC1 (configuration not stated),-34.2
23,C[N+]1(C)C2CCC1CC(OC(=O)c1ccccc1)C2 (configuration not stated),-20.4
24,CCN(CC)C(=O)C1CCN(Cc2ccc(Br)cc2)CC1,-2.26

row,SMILES,inhibition [%]
1,COCCNC(=O)c1cccc(OC2CCN(Cc3ccccc3C)CC2)c1,-1.98
2,N=c1c(C(=O)NCC2CCCO2)cc2c(=O)n3ccccc3nc2n1Cc1ccc(Cl)cc1 (configuration not stated),9.7
3,CCOc1ccc(NC(=O)CN(C)S(=O)(=O)c2cccs2)cc1,15.2
4,Cc1ncc(CC(=O)n2cc(C(=O)c3cc(F)ccc3O)cn2)s1,38.7
5,CN(C)C(=O)CC12CC3CC(C1)CC(CC(=O)N(C)C)(C3)C2,-17.9
6,Nc1cc2c3c(cccc3c1)C(=O)N(CCN1CCCC1)C2=O,35
7,CC[C@H](C)[C@@H](CN[C@H](C)CNC)NCCC(c1ccccc1)c1ccccc1,26.2
8,O=C(Cn1c(=O)oc2ccccc21)N1CCN(c2ccc(N3CCOCC3)nn2)CC1,0.93
9,CCn1c(O)c(N=NC(=O)CNC(=O)/C=C/c2ccco2)c2ccccc21,1.49
10,Cc1c(CCN)ccc2c1[nH]c1ccccc12,26.4
11,O=C(N/N=C/c1c(Cl)nc2ccccn2c1=O)c1cccnc1,-34.3
12,Cc1c(C=O)c2ccccn2c1C(=O)c1ccccc1,21.6
13,Oc1ccc(-c2nc3ncccn3c2Nc2ccc3c(c2)OCCO3)cc1,15.1
14,CC(C)CC(c1nnnn1Cc1ccco1)N1CCN(c2cccc(Cl)c2)CC1 (configuration not stated),17.4
15,COc1cccc(C2=NO[C@@H]3C(=O)N(Cc4ccccc4)C(=O)[C@H]23)c1OC,6.49
16,CCOC(=O)/C=C1/N(C)c2ccccc2C1(C)C,-30.2
17,CC(Oc1ccc(/C=N/NC(=O)Cc2cccc3ccccc23)cc1)C(=O)O (configuration not stated),0.72
18,COc1ccc(/C=N/Nc2cc(C)nc3ccccc23)cc1,-40.8
19,Cc1cc(N/N=C/c2ccc(F)cc2)nc(NCc2ccccc2)n1,17.8
20,COc1ccc(/C=N/NC2=NCCCCC2)c(OC)c1,20.2
21,Cc1ccc(N/N=C/c2ccncc2)cc1,-6.54
